Screening data from PubChem.
The entries come from a sample that favours hits as a whole.
Tgondii IFNg = T. gondii growth inhibition with IFN-gamma, primary screen, cell-based. Toxoplasma gondii growth in IFN-gamma-treated host cells; stronger effect = lower value. activity change, negative = inhibition, % (no concentration beside the values). 69,000 tested, 3.8% active. AID 1259416, 2018; in the data active means activity change below about -70%, passing the limit was not always enough;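 further: host cells are HeLa cells infected with Toxoplasma gondii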
Of the large screens only hits and unclear results are named; the others gave an inactive call; ! = a repeat was not active.

O=C(NCc1cccc(F)c1)Nc1ccc(-c2nc(-c3ccccc3)co2)cc1	none
Cc1oc(-c2ccc(C(=O)NCCCc3ccccc3)cc2)nc1CN1CCc2ccccc21	none
Cc1ccc(CNC(=O)Cn2ncc3c(N4CCN(c5ccccn5)CC4)ncnc32)cc1C	none
O=C(NCCCN1CCCCC1)c1csc(-c2ccc(N3CCCC3)nc2)n1	none
CCCN(c1ccc(F)cc1)c1nc(C(=O)OCC)nc2ccccc12	none
Cc1ccc(CCNC(=O)c2nc(N3CCOCC3)c3ccccc3n2)cc1	Tgondii IFNg -84
Cc1ccc(NC(=O)C(=O)NCCc2csc(-c3cccc(F)c3)n2)c(C)c1	none
N#Cc1c(-n2cccc2C#N)sc2c1CCCC2	none
c1ccc(Nc2nc(-c3ccccc3)c(-c3ccccc3)s2)cc1	Tgondii IFNg -105
Nc1ncnc2c1ncn2C1OC(COP(=O)(O)O)C(O)C1O (centres undefined) (tested in a mixture with another compound)	none
Cn1cc(-c2ccncc2)c(-c2ccc(CNC(=O)COCC3CCCCO3)cc2)n1 (centres undefined)	Tgondii IFNg -92
CC(=O)Nc1ccc(C(=O)N(CCC(C)C)C2(C(=O)NCc3ccccc3)CCN(C(C)=O)CC2)cc1	none
Cc1ccc(Nc2nc3nonc3n3cnnc23)cc1Cl	Tgondii IFNg -106
O=C(c1ccc(N2CCSCC2)nc1)N1CCC(N2CCOCC2)CC1	none
O=C(c1ccco1)N(CCc1ccccc1)c1nc(-c2ccccc2)cs1	none
O=C(c1ccccc1)c1ccc(O)c(C(c2ccccc2Cl)N2CCCCC2)c1O (centres undefined)	Tgondii IFNg -97
Cc1nnc(-c2ccc(C(C)N3CCCCC3)cc2)s1 (centres undefined)	none
Cn1ccn2ncc(C(=O)N(Cc3ccc4c(c3)OCO4)C3CC3)c12	none
Cn1ncc2c(=O)n(CC(=O)N3CCN(c4ccccc4C(F)(F)F)CC3)cnc21	none
Cc1cc(C)c(NC(=O)CN2C(=O)CCc3cc(S(=O)(=O)N4CCCCC4C)ccc32)c(C)c1 (centres undefined)	none
CCC(=O)Nc1ccc2c(c1)OC[C@H](C)N(Cc1ccccc1)C[C@@H](C)[C@@H](OC)CN(C)C2=O	none
COc1ccccc1Cn1ncc2c1CCCC2NC(=O)c1cc(-c2cccs2)no1 (centres undefined)	Tgondii IFNg -77
CCc1ccc(NC(=O)CN2C(=O)CCc3cc(S(=O)(=O)N4CCC(C)CC4)ccc32)cc1	Tgondii IFNg -77
CCN1CCO[C@H]2CCN(C(=O)c3cn(C)cn3)C[C@H]21	none
Cc1ccc(NC(=O)N2CCC(c3nc(C(=O)N4CCOCC4)c(C)o3)CC2)c(C)c1	none
O=C(NC1CCC(n2cnnc2)CC1)c1cnc(-c2ccccn2)nc1 (centres undefined)	none
O=c1c(-c2ccc(O)cc2)coc2cc(O)cc(O)c12	none
Cc1[nH]ncc1C(=O)N1CCC(C2CCCCN2C(=O)Cc2ccccc2F)CC1 (centres undefined)	none
Cc1c(C(=O)Cn2ccnc2)sc2ccc(Cl)cc12	none
CN(C)C1CCN(C(=O)c2cc3c(c4ccccc4n3CC3CC3)n2-c2ncccn2)CC1	none
C=CCn1c2c(ccc1=O)CC(NC(=O)Cc1cccs1)CC2 (centres undefined)	none
O=C1Cc2cc(-c3ccc4c(c3)OCO4)ccc2N1	Tgondii IFNg -75
CCCC(NC(=O)CCc1nnc(-c2ccc(-c3ccccc3)cc2)o1)c1ccccc1 (centres undefined)	none
CC(=O)Nc1ccc(C(=O)N2CCCCC2CCc2ccc(O)cc2)cc1 (centres undefined)	none
CN1CC(=O)N(c2cccc(F)c2)CC12CCN(S(=O)(=O)C1CC1)C2 (centres undefined)	none
Cc1ccc(S(=O)(=O)N(C)C[C@@H]2Oc3cc(C#CC4CCCC4)ccc3S(=O)(=O)N([C@@H](C)CO)C[C@H]2C)cc1	Tgondii IFNg -109
CCC(=O)O[C@@]1(C(=O)CCl)[C@@H](C)C[C@H]2[C@@H]3C[C@H](F)C4=CC(=O)C=C[C@]4(C)[C@]3(F)[C@H](O)C[C@@]21C	none
CCCOc1ccc2nc(NC(=O)OC)[nH]c2c1	Tgondii IFNg -73!
CCCCN(Cc1ccco1)C(=O)c1c(C)nc2ncccn12	none
Cc1cc(C)c(NC(=O)CN2C(=O)CCc3cc(S(=O)(=O)N4CCC(C)CC4)ccc32)c(C)c1	none
CC1COC2(CCN(c3ccc(C#N)cc3)CC2)C1 (centres undefined)	Tgondii IFNg -90
COc1ccc(CN2C(=O)N(C)C3(CCN(Cc4nc(-c5ccccc5)cs4)CC3)C2=O)cc1	none
Cc1ccc(C)c(OC(C)C(=O)NCCCc2nn[nH]n2)c1 (centres undefined)	none
CCC(C)NCCOc1ccc(C(C)(C)c2ccccc2)cc1 (centres undefined)	none
O=C(Nc1sc(NC(=O)c2cccs2)nc1-c1cccs1)c1ccccc1	none
CCOC(=O)c1nc(Nc2cc(Cl)c(OC)cc2OC)c2ccccc2n1	none
COc1ccc(C2(CNCc3c(C(=O)N4CCCC4)nc4ccccn34)CCCC2)cc1	none
COc1ccc(NC(=O)COc2nc(C)nc3ccccc23)cc1	none
COc1ccc(-c2noc(-c3c(O)c4ccc(F)cc4n(C)c3=O)n2)cc1	none
O=C(O)c1cc(-c2ccc3c(c2)OCO3)nc2ccc(Br)cc12	none
O=C1CCCC[C@]2(CN(C(=O)COc3cccc(F)c3)C[C@H]2c2ccccc2F)N1	none
Cc1n[nH]c(C)c1N=Nc1cc(Cl)cc(Cl)c1	Tgondii IFNg -92
